Experiment [1] addresses T1, Mitogen-activated protein kinase kinase kinase 5 (Homo sapiens) (UniProt Q99683).
T1 sequence (whole entry): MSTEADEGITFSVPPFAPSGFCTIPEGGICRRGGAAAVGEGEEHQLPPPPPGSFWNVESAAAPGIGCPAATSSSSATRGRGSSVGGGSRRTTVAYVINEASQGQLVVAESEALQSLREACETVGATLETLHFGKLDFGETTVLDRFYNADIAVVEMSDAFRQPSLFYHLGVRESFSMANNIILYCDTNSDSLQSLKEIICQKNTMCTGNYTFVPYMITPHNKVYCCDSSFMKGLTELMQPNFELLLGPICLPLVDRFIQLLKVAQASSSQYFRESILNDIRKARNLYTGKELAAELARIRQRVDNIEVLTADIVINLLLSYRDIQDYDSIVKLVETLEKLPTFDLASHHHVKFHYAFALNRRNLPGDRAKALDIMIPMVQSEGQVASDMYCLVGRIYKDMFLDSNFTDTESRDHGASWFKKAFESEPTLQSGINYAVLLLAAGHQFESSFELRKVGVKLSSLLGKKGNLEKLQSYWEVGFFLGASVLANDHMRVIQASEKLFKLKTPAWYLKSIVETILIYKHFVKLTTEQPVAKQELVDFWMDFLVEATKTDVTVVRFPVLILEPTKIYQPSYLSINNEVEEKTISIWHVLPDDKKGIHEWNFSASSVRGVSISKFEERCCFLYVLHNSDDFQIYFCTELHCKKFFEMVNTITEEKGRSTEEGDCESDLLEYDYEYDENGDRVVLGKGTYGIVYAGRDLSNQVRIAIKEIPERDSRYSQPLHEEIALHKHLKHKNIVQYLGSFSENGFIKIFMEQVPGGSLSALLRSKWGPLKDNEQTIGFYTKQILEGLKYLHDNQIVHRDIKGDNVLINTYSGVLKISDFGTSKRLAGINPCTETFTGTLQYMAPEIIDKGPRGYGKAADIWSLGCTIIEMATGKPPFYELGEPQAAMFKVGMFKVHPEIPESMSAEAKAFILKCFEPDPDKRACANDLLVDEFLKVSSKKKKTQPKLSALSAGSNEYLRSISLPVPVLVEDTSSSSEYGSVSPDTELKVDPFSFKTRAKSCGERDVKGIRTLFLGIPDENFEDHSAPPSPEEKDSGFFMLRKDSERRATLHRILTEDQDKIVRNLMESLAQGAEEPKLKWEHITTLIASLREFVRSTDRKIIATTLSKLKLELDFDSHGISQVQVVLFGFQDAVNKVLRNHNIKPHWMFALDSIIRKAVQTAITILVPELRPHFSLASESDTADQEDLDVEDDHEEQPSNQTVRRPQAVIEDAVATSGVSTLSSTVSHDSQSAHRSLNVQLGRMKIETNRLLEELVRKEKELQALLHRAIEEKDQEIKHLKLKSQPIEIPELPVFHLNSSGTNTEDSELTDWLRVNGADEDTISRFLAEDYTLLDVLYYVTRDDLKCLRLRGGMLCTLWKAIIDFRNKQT
The note with it: at 10 µM.

The target in experiment [2] is Tyrosine-protein kinase ABL1 (Homo sapiens) (UniProt P00519). The note with it: at 1 µM.
Chain of Tyrosine-protein kinase ABL1 (Homo sapiens) (P00519 whole entry): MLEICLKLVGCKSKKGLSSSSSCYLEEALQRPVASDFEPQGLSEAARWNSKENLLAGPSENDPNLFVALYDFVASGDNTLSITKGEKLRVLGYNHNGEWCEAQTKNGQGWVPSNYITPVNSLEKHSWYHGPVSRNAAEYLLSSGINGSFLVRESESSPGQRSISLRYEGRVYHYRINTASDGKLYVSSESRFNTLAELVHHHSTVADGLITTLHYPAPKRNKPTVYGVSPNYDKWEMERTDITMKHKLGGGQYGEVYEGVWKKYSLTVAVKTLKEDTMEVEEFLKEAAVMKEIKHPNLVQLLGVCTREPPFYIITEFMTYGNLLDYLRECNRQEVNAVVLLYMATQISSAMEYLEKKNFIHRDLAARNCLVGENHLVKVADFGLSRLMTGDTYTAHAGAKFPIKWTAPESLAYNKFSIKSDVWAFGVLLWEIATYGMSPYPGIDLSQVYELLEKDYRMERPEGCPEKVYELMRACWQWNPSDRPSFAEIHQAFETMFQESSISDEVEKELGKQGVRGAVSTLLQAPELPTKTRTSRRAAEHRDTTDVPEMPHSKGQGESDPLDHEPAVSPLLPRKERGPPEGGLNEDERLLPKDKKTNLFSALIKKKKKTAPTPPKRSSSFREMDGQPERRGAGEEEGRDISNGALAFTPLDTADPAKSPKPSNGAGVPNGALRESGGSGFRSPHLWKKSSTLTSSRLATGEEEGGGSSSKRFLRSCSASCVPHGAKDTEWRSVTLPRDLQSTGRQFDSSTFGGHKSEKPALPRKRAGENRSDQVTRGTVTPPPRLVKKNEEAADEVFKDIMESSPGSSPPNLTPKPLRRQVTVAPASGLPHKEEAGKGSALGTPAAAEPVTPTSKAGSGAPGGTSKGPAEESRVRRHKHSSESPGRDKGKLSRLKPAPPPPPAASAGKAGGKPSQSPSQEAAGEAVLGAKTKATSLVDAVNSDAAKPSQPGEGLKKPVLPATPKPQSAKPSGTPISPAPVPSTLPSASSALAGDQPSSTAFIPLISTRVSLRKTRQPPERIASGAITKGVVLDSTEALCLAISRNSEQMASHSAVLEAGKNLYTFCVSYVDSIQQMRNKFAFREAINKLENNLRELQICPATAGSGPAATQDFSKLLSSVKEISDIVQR
The target is the same in experiment [3]. As to conditions: at 10 µM; call rule not given here.
Experiment [4] addresses Tyrosine-protein kinase ABL2 (Homo sapiens) (UniProt P42684). As to conditions: at 1 µM.
Experiment [5] shares this target. The note with it: at 10 µM.
The target of experiment [6] is T2, Aurora kinase A (Homo sapiens) (UniProt O14965).
T2 sequence (whole entry): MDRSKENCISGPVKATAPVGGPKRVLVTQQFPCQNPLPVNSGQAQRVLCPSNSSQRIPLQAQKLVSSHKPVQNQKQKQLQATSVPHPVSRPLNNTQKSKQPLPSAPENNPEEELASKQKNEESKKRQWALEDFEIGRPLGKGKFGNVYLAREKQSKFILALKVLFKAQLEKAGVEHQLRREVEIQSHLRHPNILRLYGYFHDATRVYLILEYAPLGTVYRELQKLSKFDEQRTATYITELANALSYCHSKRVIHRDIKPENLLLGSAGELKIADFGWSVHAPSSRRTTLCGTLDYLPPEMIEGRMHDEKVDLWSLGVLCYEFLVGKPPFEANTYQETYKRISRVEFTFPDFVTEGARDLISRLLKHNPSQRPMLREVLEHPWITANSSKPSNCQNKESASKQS
As to conditions: at 1 µM.

The target of experiment [7] is T2, Aurora kinase A (Homo sapiens). The note with it: at 10 µM.
Experiment [8] has as its target Aurora kinase B (Homo sapiens) (UniProt Q96GD4). As to conditions: at 1 µM.
Experiment [9] shares this target. The note with it: at 10 µM.
The target in experiment [10] is T3, Aurora kinase C (Homo sapiens) (UniProt Q9UQB9).
T3 sequence (whole entry): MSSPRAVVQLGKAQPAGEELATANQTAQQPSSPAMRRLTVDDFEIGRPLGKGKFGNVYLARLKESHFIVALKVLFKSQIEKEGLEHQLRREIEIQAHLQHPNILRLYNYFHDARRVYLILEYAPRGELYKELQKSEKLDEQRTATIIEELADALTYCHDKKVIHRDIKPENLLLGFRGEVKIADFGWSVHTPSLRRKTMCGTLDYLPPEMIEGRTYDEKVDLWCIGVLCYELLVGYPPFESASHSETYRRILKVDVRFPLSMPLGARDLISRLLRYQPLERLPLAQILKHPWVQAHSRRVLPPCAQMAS
The note with it: at 1 µM.

Experiment [11] deals with T3, Aurora kinase C (Homo sapiens). As to conditions: at 10 µM.
For experiment [12], the target named is Tyrosine-protein kinase receptor UFO (Homo sapiens) (UniProt P30530). The note with it: at 1 µM.
Chain of Tyrosine-protein kinase receptor UFO (Homo sapiens) (P30530 whole entry): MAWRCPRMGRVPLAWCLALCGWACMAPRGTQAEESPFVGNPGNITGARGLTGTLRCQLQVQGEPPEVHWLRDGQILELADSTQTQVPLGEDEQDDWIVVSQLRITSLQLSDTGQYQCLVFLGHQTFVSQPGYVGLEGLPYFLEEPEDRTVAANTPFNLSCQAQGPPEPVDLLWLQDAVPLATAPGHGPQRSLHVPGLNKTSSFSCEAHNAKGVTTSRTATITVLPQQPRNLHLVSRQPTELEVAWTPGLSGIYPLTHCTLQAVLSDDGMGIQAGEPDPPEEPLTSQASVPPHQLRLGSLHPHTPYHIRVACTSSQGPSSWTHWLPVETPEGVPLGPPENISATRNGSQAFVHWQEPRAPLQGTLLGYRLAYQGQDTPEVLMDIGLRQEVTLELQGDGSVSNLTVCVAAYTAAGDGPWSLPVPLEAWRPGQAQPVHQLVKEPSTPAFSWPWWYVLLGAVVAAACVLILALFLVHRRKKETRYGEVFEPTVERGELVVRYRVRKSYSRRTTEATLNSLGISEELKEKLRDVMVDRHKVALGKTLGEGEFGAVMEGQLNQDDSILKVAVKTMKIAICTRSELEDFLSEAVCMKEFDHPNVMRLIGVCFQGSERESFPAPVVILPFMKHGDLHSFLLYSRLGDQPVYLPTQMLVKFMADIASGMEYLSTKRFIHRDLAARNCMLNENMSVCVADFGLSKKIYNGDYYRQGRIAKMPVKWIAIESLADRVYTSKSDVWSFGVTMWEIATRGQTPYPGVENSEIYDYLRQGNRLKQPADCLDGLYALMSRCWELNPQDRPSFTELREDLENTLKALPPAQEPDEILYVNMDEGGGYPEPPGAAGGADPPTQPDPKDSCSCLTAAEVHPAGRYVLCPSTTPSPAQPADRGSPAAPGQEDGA
Experiment [13] has the same target. As to conditions: at 10 µM.
Experiment [14] deals with Tyrosine-protein kinase BTK (Homo sapiens) (UniProt Q06187). As to conditions: at 10 µM.
Chain of Tyrosine-protein kinase BTK (Homo sapiens) (Q06187 whole entry): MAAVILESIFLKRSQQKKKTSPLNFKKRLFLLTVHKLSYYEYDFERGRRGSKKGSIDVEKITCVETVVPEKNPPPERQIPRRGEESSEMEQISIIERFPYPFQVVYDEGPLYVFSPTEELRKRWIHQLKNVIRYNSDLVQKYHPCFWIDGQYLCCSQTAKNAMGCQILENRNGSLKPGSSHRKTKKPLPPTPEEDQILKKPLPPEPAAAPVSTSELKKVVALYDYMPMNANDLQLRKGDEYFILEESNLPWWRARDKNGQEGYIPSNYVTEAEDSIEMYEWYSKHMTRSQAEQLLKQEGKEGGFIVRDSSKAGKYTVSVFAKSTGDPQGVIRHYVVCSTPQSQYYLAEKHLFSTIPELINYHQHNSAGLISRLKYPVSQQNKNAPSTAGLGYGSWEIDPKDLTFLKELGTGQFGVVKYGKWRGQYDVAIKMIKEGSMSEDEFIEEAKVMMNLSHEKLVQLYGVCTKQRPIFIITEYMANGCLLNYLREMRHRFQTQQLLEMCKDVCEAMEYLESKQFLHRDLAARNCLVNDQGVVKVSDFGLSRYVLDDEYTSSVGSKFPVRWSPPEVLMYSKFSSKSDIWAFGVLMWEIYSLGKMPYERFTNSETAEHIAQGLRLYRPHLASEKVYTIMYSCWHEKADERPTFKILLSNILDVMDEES
Experiment [15] deals with Tyrosine-protein kinase Blk (Homo sapiens) (UniProt P51451). As to conditions: at 1 µM.
Experiment [16] has the same target. As to conditions: at 10 µM.
Experiment [17] addresses Protein-tyrosine kinase 6 (Homo sapiens) (UniProt Q13882). The note with it: at 1 µM.
For experiment [18] the target is unchanged. As to conditions: at 10 µM.
Experiment [19] addresses Tyrosine-protein kinase BTK (Homo sapiens) (UniProt Q06187). As to conditions: at 1 µM.
For experiment [20], the target named is T4, Protein kinase C zeta type (Homo sapiens) (UniProt Q05513).
T4 sequence (whole entry): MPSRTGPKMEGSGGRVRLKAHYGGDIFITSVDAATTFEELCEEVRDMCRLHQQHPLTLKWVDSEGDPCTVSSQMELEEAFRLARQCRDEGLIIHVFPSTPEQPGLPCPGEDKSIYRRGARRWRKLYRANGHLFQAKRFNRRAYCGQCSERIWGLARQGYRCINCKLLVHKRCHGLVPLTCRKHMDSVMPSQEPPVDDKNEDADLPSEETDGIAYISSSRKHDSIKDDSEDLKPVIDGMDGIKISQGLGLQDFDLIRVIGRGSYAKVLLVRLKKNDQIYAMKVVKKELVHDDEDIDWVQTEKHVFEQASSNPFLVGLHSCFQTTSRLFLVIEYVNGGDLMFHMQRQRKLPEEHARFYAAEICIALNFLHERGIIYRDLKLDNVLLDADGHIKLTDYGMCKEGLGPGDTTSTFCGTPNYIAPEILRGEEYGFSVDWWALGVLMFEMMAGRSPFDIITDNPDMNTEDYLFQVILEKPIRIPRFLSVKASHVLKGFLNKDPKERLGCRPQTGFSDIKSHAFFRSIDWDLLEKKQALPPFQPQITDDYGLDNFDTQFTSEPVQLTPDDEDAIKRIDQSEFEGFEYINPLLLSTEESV
As to conditions: at 1 µM.

This is an account of results in ChEMBL document CHEMBL2218924, “A broad activity screen in support of a chemogenomic map for kinase signalling research and drug discovery” (Biochem J, 2013).

Chain of Protein-tyrosine kinase 6 (Homo sapiens) (Q13882 whole entry, looked up): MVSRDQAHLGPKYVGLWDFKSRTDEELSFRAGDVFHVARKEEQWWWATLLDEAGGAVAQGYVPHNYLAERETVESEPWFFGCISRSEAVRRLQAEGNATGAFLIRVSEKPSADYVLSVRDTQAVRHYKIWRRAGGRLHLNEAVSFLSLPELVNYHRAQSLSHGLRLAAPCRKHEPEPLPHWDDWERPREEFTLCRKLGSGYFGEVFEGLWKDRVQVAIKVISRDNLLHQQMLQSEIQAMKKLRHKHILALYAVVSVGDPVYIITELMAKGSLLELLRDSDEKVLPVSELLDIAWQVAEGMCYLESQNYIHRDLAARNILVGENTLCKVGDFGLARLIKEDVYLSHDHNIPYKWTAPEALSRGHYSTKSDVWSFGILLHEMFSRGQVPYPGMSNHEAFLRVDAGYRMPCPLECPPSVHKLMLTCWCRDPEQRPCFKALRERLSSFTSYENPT
Chain of Tyrosine-protein kinase ABL2 (Homo sapiens) (P42684 whole entry): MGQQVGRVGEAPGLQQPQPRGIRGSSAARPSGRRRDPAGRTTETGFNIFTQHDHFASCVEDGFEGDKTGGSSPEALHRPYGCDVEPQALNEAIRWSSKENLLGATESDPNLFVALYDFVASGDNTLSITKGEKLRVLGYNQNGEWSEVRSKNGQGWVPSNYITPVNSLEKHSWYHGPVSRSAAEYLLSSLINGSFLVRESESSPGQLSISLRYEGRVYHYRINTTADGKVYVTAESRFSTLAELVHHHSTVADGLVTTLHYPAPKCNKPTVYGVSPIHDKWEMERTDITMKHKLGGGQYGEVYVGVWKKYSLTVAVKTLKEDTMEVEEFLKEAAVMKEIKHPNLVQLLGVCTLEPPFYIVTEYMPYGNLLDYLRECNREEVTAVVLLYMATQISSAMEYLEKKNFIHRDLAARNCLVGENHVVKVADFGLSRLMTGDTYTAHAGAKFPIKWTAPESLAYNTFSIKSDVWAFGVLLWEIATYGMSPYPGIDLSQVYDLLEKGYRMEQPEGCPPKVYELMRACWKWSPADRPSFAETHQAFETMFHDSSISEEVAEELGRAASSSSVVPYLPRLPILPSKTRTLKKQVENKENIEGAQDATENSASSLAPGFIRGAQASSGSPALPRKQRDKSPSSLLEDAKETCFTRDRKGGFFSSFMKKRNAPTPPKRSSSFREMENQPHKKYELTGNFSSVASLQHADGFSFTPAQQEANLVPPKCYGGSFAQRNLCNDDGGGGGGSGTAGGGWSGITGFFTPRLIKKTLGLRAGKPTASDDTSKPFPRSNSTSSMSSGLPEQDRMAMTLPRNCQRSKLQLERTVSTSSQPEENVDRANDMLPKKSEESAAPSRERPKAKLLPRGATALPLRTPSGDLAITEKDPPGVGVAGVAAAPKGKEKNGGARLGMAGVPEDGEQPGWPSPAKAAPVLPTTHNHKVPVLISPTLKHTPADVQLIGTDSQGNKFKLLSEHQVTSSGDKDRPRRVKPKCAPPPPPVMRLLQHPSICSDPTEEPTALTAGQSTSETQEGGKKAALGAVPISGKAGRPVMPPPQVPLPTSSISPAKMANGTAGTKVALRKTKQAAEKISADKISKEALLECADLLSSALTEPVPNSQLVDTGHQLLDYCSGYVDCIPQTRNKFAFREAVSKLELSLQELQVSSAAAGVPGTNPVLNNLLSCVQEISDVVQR
Chain of Aurora kinase B (Homo sapiens) (Q96GD4 whole entry): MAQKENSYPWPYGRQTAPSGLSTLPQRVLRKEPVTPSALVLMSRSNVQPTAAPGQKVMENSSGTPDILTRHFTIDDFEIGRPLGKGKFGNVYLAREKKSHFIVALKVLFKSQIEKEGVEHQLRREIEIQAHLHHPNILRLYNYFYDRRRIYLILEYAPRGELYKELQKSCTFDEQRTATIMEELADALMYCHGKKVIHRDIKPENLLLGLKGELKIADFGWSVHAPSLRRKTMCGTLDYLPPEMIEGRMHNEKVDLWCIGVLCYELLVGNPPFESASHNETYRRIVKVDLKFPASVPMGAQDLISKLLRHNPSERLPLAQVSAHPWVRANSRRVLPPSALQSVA

For `O=C(c1ccccc1)c1ccc(N2CCOCC2)cc1O`, the residual activity in experiment [1] amounted to 95%; in experiment [2], 94%; in experiment [3], 82%; in [4], 98%; in experiment [5], 98%; in experiment [6] it was 77%. In addition, the residual activity in experiment [7] is 91%; in experiment [8] it was 86%; in [9], 65%; in experiment [10], 64%; in experiment [11] it was 78%; in experiment [12] it was 86%. Moreover, the residual activity is 72% in experiment [13], 116% in experiment [14], 95% in experiment [15] and 81% in experiment [16].
For the compound `O=C1NC(=O)c2c1c1c3ccccc3[nH]c1n1cncc21`, the residual activity was found to be 96% in experiment [1]; 80% in experiment [2]; 62% in [3]; 91% in experiment [4]; 56% in experiment [5]; 14% in [6]. In addition, the residual activity came out at 1% in [7]; 3% in experiment [8]; 0% in [9]; 37% in [10]; 12% in [11]; 86% in [12]. In addition, the residual activity in [13] is 71%; in experiment [17], 81%; in experiment [18], 53%; in experiment [19] it was 70%; in [14], 34%; in [15] it was 57%. The residual activity in [16] worked out at 8%.
For the compound `CCCCc1c(-c2ccc(O)cc2)[nH]c2nccnc12`, the residual activity worked out at 83% in experiment [1]; 81% in [2]; 44% in experiment [3]; 75% in experiment [4]; 60% in experiment [5]; 6% in experiment [6]. The residual activity in experiment [7] is 20%; in [8], 2%; in [9] it was 0%; in [10] it was 50%; in [11], 49%; in experiment [12], 92%. Moreover, the residual activity in [13] came to 75%; in experiment [17] it was 31%; in [18], 29%; in [19], 33%; in experiment [14] it was 10%; in experiment [15], 73%. Besides, the residual activity in [16] worked out at 50%.
Regarding `COc1cc2ncnc(Nc3cccc(Cl)c3)c2cc1OC`, the residual activity came out at 106% in [1]; 41% in [2]; 14% in experiment [3]; 48% in experiment [4]; 10% in [5]; 49% in experiment [7]. Also, the residual activity in [8] was found to be 64%; in experiment [9] it was 8%; in experiment [10], 100%; in experiment [11], 45%; in experiment [12], 102%; in [13], 51%. For the same compound, the residual activity worked out at 33% in experiment [17], 3% in experiment [18], 43% in experiment [15] and 5% in experiment [16].
`COc1cc2nccc(Oc3ccc(NC(=O)Nc4cc(C)on4)c(Cl)c3)c2cc1OC`: the residual activity in experiment [20] is 108% (inactive); in experiment [4], -2%; in [5] it was -1%; in experiment [6], 7%; in experiment [7] it was 7%; in [8], 3%. The residual activity worked out at 1% in experiment [9]; 32% in experiment [10]; 7% in experiment [11]; 12% in experiment [12]; 10% in [13]; 2% in [17]. In addition, the residual activity in experiment [18] is -1%; in experiment [19], 50%; in [14], 10%; in experiment [15], 2%; in [16], 0%.
For `O=c1cc(N2CCNCC2)oc2c(-c3ccccc3)cccc12`, the residual activity turned out to be 78% in experiment [1]; 88% in [2]; 89% in [3]; 97% in experiment [4]; 101% in experiment [5]; 95% in experiment [6]. The residual activity came out at 80% in experiment [7]; 79% in experiment [8]; 63% in [9]; 80% in experiment [12]; 76% in experiment [13]; 99% in [18]. Also, the residual activity in experiment [16] is 71%.
